# HCMV inh: inhibitors of human cytomegalovirus; HFF cells, HCMV-luciferase reporter, 72 h; stronger effect = lower value; activity change, negative = inhibition, % at 57.5 µM; actives 4.5% (n = 410,000); in the data active = activity change below about -60%; inconclusive = no clear call, values can overlap the other calls; inactive = above about -39%
#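 Inhibition of viral replication was scored as loss of reporter luminescence in HFFs infected with HCMV-luciferase (MOI 1 PFU/cell) for 72 h; compounds tested at 2 doses, normalized to buffer and Salinomycin controls.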
# LASV entry inh: Lassa virus entry inhibition | Potency, µM (doses to about 37.9 µM), actives largely listed as inhibitors | actives 1.2% (n = 300,000) | Lassa virus pseudotype entry inhibition, cell reporter | AID 540256; calls by dose curve; tested in HEK293 cells; also: nearly all actives have a fitted effect of over 50% in size
# FMDV inh: antivirals against foot and mouth disease virus | FMDV antiviral cell-based qHTS | Potency, µM (top dose mostly 57.9 µM), usual class: inhibitors | actives 1.2% (n = 410,000); calls by dose curve; tested in HEK293T cells; also: read-out not given here; nearly all actives have a fitted effect of over 45% in size
# MARV entry inh: blocks Marburg virus binding to or entry into cells | Marburg virus pseudotyped entry inhibition, cell reporter | Potency, µM (titrated, usually from 37.8 µM), usual class: inhibitors | actives 1.8% (n = 300,000) | AID 540276; calls by dose curve; tested in HEK293 cells
# Hits are given with their value; - = inactive; ? = inconclusive; . = not tested or not shown. Compounds with a hit are over-represented: about 6.2% of the library has one in this group of screens.
SMILES,HCMV inh,LASV entry inh,FMDV inh,MARV entry inh
CN(C)c1ccc(/C=c2\sc3n(c2=O)CCCN=3)cc1,-,2µM,-,?
COc1ccc(C(=O)N2CCC2(C)C(=O)NC(C)C)cc1 (stereo not given),-,.,-,.
COc1cc(C(O)CO)ccc1OS(=O)(=O)O (stereo not given),-73.4,-,-,?
COc1cccc2c1OCC(C(=O)O)C2 (stereo not given),-,-,-,?
O=C(NC1CCCCC1)O[C@H]1CC[C@@]23CCCN2C(=O)CCC[C@H]3[C@H]1Cc1ccccc1,-,.,.,.
CCC(C(=O)OC)n1nnc2sc(-c3ccccc3)cc2c1=O (stereo not given),-,-,-,-
CN(C)C=NC(=O)c1cc(C(=O)c2ccc(F)cc2)c[nH]1,-,-,-,-
S=C(NCCCc1ccccc1)Nc1ccccc1,-,-,-,-
CC(C)c1ccc(N(C(=O)c2snc(C(N)=O)c2N)C(C(=O)NCC2CCCO2)c2ccc(N(C)C)cc2)cc1 (stereo not given),-85.8,?,17.8µM,?
O=C(c1ccc(-c2cccc([N+](=O)[O-])c2)o1)N1CCN(c2ccc([N+](=O)[O-])cc2)CC1,-60.7,-,?,?
O=c1ccc(-c2ccccc2)nn1Cc1c(F)cccc1Cl,-,?,-,-
COc1cc2c(cc1OC)C(C)=NCC2,-,.,?,.
CC(C)(C)C(=O)N1CCN(c2nc3c(F)cccc3s2)CC1,-,-,-,.
COc1cc(C(=O)NN=Cc2ccc(N(CCCl)CCCl)cc2)cc(OC)c1OC,-,?,-,?
NC(=S)N/N=C/c1ccccc1OC(=O)/C=C/c1ccccc1,-110,.,-,.
Cc1ncc2c(c1CNC(=O)c1ccsc1)CCN(C(=O)c1c(F)cccc1Cl)C2,.,.,-,.
Cc1c(Cl)cccc1Nc1sc(C(=O)c2ccccc2)c(N)c1S(=O)(=O)c1ccccc1,-,?,-,?
Oc1c(Cl)cc(Cl)cc1/C=N/NC(=S)NC1CC2C=CC1C2 (stereo not given),-67.8,?,-,?
COC(=O)[C@](C)(N)Cc1ccc(O)cc1,.,.,.,-
O=C(Nc1ccc2nc(SCC(=O)N3CCOCC3)sc2c1)c1cccc(Cl)c1,-,-,?,-
O=C(O)c1ccc(Cl)c(N2C(=O)Nc3ccccc3N2O)c1,-61.0,.,-,.
CCc1ccc(NC(=O)c2ccc3c(=O)n4c(nc3c2)CCCCC4)cc1,-,.,-,.
COc1cccc(/C=N/Nc2ccc([N+](=O)[O-])cn2)c1O,-98,?,?,?
O=C(C=Cc1ccccc1)c1c[nH]c2ccccc2c1=O,-77,?,-,?
Cc1c(C(=O)N2CCN(c3ccc(F)cc3)CC2)sc2ncnc(N3CCN(c4ccccn4)CC3)c12,-81,?,?,?
SMILES,HCMV inh,LASV entry inh,FMDV inh,MARV entry inh
CCOc1cc(C(=O)Nc2ccc3nc(N4CCN(C)CC4)cc(C)c3c2)cc(OCC)c1OCC,-66,-,-,5.6µM
COc1ccccc1N1CCN(CC(O)COc2ccc(S(=O)(=O)N3CCOCC3)cc2)CC1 (stereo not given),-69.6,-,.,?
COC(=O)c1ccccc1COc1cccn2c(N(C)CC3CC3)c(C)nc12,-99.4,.,-,.
CCOC(=O)c1cnc(N2CC2)nc1N,-68.4,?,-,10µM
Cc1ccc(NC(=O)CN2C(=O)c3ccccc3C2=O)c(C)c1,-,-,-,-
CC(=O)c1ccc(N2CCN(C(=O)COc3ccc4ccccc4c3)CC2)cc1,-62,.,-,.
Cc1ccc(NC(=O)CN(C)S(=O)(=O)c2cccc3nsnc23)c(C)c1,-,-,-,-
Cc1ccc(N(C(=O)c2csnn2)C(C(=O)NC2CCCCC2)c2ccco2)cc1 (stereo not given),-61.5,?,-,?
O=S(=O)(c1ccc(NC(=S)N/N=C/c2ccc(Oc3ccccc3)cc2)cc1)N1CCOCC1,-,-,-,-
c1ccc(C2=Nn3c(nnc3-c3cccs3)SC2)cc1,-,-,-,-
COc1ccccc1N1CCN(c2ccc3ccccc3n2)CC1,-,?,-,?
COc1cccc(-c2nc3c(Nc4cccc(F)c4)nccc3[nH]2)c1F,-,.,.,.
CCN1C(=O)NC(c2ccco2)C(C(C)=O)=C1C (stereo not given),.,.,.,-
CC(C)C[C@H]1COc2ccc(Cl)cc2S(=O)(=O)N1,-,.,.,.
C(C#CCCCCCCCCC[n+]1ccccc1)#CCCCCCCCCC[n+]1ccccc1,.,?,18µM,2.5µM
Cc1cc(Cl)c(OCCOCCN2CCC(C)CC2)c(Br)c1,?,?,-,6.5µM
O=C(COc1ccc(Cl)cc1Cl)NNC(=S)Nc1ccc(F)cc1,-103,-,-,-
CCc1ccc2nc(N3CCN(C(=O)c4ccccc4)CC3)sc2c1,?,-,?,.
COc1cccc(-c2c(-c3cc(OC)cc(OC)c3)n(C)c3ccc(-c4cnc(N5CCOCC5)nc4)cc23)c1,-65.1,.,-,.
Cc1ccc(NC(=S)Nc2ccccn2)c(C)c1,-,?,-,4µM
Cc1c(C(=O)N(C)c2ccccc2)sc2nc(-c3ccc(F)cc3)cn12,-,-,-,.
CCCn1c(CN2CCN(C(=O)OCC)CC2)nc2cc([N+](=O)[O-])ccc21,-76,?,?,?
COc1ccc2cc3c(N)nn(C(=O)c4ccc(F)cc4Cl)c3nc2c1,-70.4,-,-,-
Cc1ccccc1C1=NOC2CN(C(=O)c3ccc4c(c3)OCO4)CC12 (stereo not given),-,.,.,.
O=C1C=C(N(CCO)Cc2ccccc2)c2ccccc2C1=O,.,4.5µM,14µM,?
SMILES,HCMV inh,LASV entry inh,FMDV inh,MARV entry inh
Cc1nc2c(-c3ccccc3)c(C)nn2c(C)c1CCC(=O)NCc1cccc(Cl)c1,-,-,-,-
Cc1ccc(-c2cc(C(=O)Nc3cc(C)on3)c3ccccc3n2)c(C)c1,-,-,-,-
C=CCOC(=O)N[C@H](c1cccc(OC)c1)[C@H](C)C=CCC(=O)OC,.,?,.,-
Cc1cc(C)c(S(=O)(=O)Oc2ccccc2[N+](=O)[O-])c(C)c1,?,3.16µM,-,?
Cc1ccccc1N1CCN(c2ncnc3scc(-c4cccs4)c23)CC1,-67,-,?,23µM
Cc1nc(NCc2ccc3nsnc3c2)sc1-c1ccn(C)n1,.,.,-,.
COC(=O)c1ccccc1NC(=O)c1nc(S(=O)(=O)Cc2ccccc2)ncc1Cl,-110,.,32µM,.
O=[N+]([O-])c1cccc(-c2ccc(C(=S)N3CCN(c4ccc(F)cc4)CC3)o2)c1,-,-,-,?
Cc1cccc2sc(NC(=O)CN(C)S(=O)(=O)c3cccs3)nc12,-,-,40µM,-
COc1ccc(S(=O)(=O)NC(=O)C2(C)CCN2C(=O)C2(c3ccccc3)CCCC2)cc1 (stereo not given),-,.,-,.
Cc1nc2ncnn2c(N2CCN(C(c3ccccc3)c3ccccc3)CC2)c1C,-69,?,-,-
